According to PubChem BioAssay (Tox21):
Records with an inconclusive call do not appear. Activity calls are given as the source filed them. Unless noted, the call rests on the fitted dose curve; in most records, active means well fitted curve in the direction sought with a large enough effect in the repeat runs; inconclusive means weak or mixed curves; inactive means no such curve, though single readings can be large; an effect the other way counts as inactive or inconclusive.

Legend:
[1] = qHTS assay to identify small molecule antagonists of the glucocorticoid receptor (GR) signaling pathway - cell viability counter screen (AID 720693); further: nearly all actives have a fitted effect of over 55% in size
[2] = qHTS assay for identifying genotoxic compounds that show differential cytotoxicity against isogenic chicken DT40 cell lines with known DNA damage response pathways - wild type cell line (AID 743012); further: nearly all actives have a fitted effect of over 60% in size
How it was run: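 Wild-type DT40 cells (300/well) exposed to compounds for 40 hours at 37 C/5% CO2. Viability read by CellTiter-Glo luminescence after 30 min at room temperature.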

[3] = qHTS assay for identifying genotoxic compounds that show differential cytotoxicity against isogenic chicken DT40 cell lines with known DNA damage response pathways - Rev3 mutant cell line (AID 743014); further: nearly all actives have a fitted effect of over 55% in size
[4] = qHTS assay for identifying genotoxic compounds that show differential cytotoxicity against isogenic chicken DT40 cell lines with known DNA damage response pathways - Rad54/Ku70 mutant cell line (AID 743015); further: nearly all actives have a fitted effect of over 60% in size
[5] = qHTS assay to identify small molecule antagonists of the androgen receptor (AR) signaling pathway - cell viability counter screen (AID 743033; further: nearly all actives have a fitted effect of over 45% in size)
[6] = qHTS assay to identify small molecule antagonists of the androgen receptor (AR) signaling pathway using the MDA cell line - cell viability counter screen (AID 743041; further: nearly all actives have a fitted effect of over 45% in size)
How it was run: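 R1881-driven MDA-kb2 AR-luc cells, 3,000/well, were dosed with library compounds for 16 h; cell health came from CellTiter-Fluor fluorescence in the reporter wells.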

[7] = qHTS assay to identify small molecule antagonists of the thyroid receptor (TR) signaling pathway - cell viability counter screen (AID 743064); further: nearly all actives have a fitted effect of over 50% in size
How it was run: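 GH3.TRE-Luc rat pituitary cells dosed after 4 hr plating, co-stimulated with T3 at 1 nM final, incubated 23.5 h at 37 C. Viability measured in the same wells by CellTiter-Fluor fluorescence after 30 min further at 37 C.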

[8] = qHTS assay to identify small molecule antagonists of the thyroid receptor (TR) signaling pathway (AID 743065); further: series mostly up to about 70 µM; nearly all actives have a fitted effect of over 55% in size
How it was run: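 Antagonism measured as loss of luciferase signal in GH3 cells stably carrying a TRE-luciferase reporter, co-treated with compound and T3 (1 nM final) for 23.5 h at 37 C. Viability was read in the same well by CellTiter-Fluor.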

[9] = tested on: thyroid hormone receptor (rat, GH3 cells); test: qHTS assay to identify small molecule agonists of the thyroid receptor (TR) signaling pathway (AID 743066; calls by dose curve)
[10] = molecular target: Estrogen receptor (Homo sapiens) (UniProt P03372); test: qHTS assay to identify small molecule antagonists of the estrogen receptor alpha (ER-alpha) signaling pathway (AID 743069; active means well fitted curve in the direction sought with a large enough effect in the signal ratio in the repeat runs, not every such curve was filed as active; the % refers to the signal ratio)
Chain of Estrogen receptor (Homo sapiens) (P03372 whole entry, looked up): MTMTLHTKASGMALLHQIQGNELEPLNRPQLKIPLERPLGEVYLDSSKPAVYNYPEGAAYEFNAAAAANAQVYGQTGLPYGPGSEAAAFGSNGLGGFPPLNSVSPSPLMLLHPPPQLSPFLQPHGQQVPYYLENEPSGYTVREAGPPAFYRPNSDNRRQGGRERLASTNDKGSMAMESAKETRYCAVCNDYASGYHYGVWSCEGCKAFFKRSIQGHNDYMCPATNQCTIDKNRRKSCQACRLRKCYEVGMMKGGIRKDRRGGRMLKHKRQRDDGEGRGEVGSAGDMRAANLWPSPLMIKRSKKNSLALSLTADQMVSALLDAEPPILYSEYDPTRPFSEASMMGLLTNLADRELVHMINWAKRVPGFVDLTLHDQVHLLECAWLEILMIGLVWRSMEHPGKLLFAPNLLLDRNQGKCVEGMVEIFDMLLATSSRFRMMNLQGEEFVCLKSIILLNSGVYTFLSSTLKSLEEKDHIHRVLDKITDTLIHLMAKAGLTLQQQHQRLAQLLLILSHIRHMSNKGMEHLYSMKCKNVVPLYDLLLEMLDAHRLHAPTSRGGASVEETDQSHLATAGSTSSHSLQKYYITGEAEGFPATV
How it was run: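 Compound effects are measured against 17beta-estradiol stimulation in HEK293 cells with a UAS-controlled beta-lactamase reporter for ER-alpha. Exposure lasts 18 hr at 37C; LiveBLAzer B/G FRET substrate follows for 2 hr at room temperature.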

[11] = qHTS assay to identify small molecule antagonists of the estrogen receptor alpha (ER-alpha) signaling pathway - cell viability counter screen (AID 743074; calls by dose curve;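 further: HEK293 cells carrying ER-alpha-UAS-bla reporter stimulated with 17beta-estradiol; nearly all actives have a fitted effect of over 45% in size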)
[12] = molecular target: Estrogen receptor (Homo sapiens) (UniProt P03372); test: qHTS assay to identify small molecule agonists of the estrogen receptor alpha (ER-alpha) signaling pathway (AID 743075; calls by dose curve)
[13] = molecular target: Estrogen receptor (Homo sapiens) (UniProt P03372); test: qHTS assay to identify small molecule agonists of the estrogen receptor alpha (ER-alpha) signaling pathway using the BG1 cell line (AID 743079); further: nearly all actives have a fitted effect of over 20% in size
[14] = qHTS assay to identify small molecule antagonists of the estrogen receptor alpha (ER-alpha) signaling pathway using the BG1 cell line (AID 743080; calls by dose curve;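 further: BG1 cells stimulated with 17beta-estradiol alongside compound; series mostly up to about 70 µM; nearly all actives have a fitted effect of over 25% in size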)
How it was run: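 BG1-Luc-4E2 cells (endogenous full-length ER-alpha, stable 4×ERE-luciferase) were starved 5 days in phenol-red-free medium with 10% charcoal-stripped FBS, plated 24 h, then given compound plus 17beta-estradiol for 21.5 h at 37 C; ONE-Glo luminescence read after 30 min.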

[15] = qHTS assay to identify small molecule antagonists of the estrogen receptor alpha (ER-alpha) signaling pathway using the BG1 cell line - cell viability counter screen (AID 743081);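 further: compound given together with 17beta-estradiol as the ER stimulus; series mostly up to about 70 µM; nearly all actives have a fitted effect of over 45% in size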
[16] = molecular target: Aromatase (Homo sapiens) (UniProt P11511); test: qHTS assay to identify aromatase inhibitors (AID 743083); further: series mostly up to about 70 µM; nearly all actives have a fitted effect of over 55% in size
Chain of Aromatase (Homo sapiens) (P11511 whole entry, looked up): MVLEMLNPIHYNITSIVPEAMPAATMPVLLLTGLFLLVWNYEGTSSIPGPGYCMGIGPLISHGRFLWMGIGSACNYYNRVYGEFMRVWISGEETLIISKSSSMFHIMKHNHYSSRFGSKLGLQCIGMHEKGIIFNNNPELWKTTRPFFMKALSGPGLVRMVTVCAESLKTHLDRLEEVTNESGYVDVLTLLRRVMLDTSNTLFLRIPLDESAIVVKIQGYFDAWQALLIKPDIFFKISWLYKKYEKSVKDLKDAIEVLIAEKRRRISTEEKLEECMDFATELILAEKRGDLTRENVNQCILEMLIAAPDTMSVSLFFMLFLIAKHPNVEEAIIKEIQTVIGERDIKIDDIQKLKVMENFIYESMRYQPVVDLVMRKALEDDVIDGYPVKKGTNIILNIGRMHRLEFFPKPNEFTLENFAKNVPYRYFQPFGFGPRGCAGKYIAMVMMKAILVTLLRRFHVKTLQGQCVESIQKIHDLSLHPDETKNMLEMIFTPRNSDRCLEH

[17] = molecular target: Androgen receptor (Homo sapiens) (UniProt P10275); test: qHTS assay to identify small molecule antagonists of the androgen receptor (AR) signaling pathway (AID 743035; active means well fitted inhibition curve with a large enough effect in the signal ratio in the repeat runs, not every such curve was filed as active; the % refers to the signal ratio)
Chain of Androgen receptor (Homo sapiens) (P10275 whole entry, looked up): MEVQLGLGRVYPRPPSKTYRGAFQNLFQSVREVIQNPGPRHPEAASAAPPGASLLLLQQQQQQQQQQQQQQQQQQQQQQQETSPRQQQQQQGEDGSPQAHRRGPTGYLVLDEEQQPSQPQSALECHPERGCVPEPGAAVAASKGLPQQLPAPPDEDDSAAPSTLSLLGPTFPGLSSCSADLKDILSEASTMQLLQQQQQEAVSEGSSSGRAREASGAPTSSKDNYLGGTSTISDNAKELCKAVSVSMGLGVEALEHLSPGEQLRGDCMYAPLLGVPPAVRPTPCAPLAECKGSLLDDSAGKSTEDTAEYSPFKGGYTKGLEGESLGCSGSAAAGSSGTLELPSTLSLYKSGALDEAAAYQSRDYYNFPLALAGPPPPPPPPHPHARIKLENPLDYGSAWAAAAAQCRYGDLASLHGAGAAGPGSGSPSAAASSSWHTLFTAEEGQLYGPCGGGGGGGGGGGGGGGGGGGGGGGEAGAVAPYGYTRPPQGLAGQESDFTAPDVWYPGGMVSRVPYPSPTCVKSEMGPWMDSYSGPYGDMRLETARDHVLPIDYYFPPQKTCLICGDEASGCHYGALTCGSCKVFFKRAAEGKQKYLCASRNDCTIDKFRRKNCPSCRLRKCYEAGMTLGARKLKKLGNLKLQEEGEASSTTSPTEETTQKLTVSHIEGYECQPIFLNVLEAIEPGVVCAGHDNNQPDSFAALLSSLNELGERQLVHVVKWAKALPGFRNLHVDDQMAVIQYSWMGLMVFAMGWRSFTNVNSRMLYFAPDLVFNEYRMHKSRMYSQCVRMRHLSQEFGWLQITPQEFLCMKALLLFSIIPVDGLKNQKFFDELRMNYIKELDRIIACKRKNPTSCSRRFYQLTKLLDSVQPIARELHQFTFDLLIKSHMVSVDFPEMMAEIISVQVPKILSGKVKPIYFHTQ
How it was run: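 HEK293 cells stably carrying UAS-beta-lactamase reporter, 2,000/well, given compounds plus R1881 agonist and incubated 16 h at 37C. LiveBLAzer B/G FRET substrate then added for 2 h at room temperature before fluorescence reading.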

[18] = molecular target: Androgen receptor (Homo sapiens) (UniProt P10275); test: qHTS assay to identify small molecule agonists of the androgen receptor (AR) signaling pathway using the MDA cell line (AID 743040; further: nearly all actives have a fitted effect of over 20% in size)
How it was run: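 After a 5 h incubation at 37C and 0% CO2, MDA-kb2 reporter cells were dosed with compounds in DMSO and kept 16 h under the same conditions. Luciferase activity was then read as luminescence with ONE-Glo.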

[19] = molecular target: Androgen receptor (Homo sapiens) (UniProt P10275); test: qHTS assay to identify small molecule antagonists of the androgen receptor (AR) signaling pathway using the MDA cell line (AID 743042; further: nearly all actives have a fitted effect of over 55% in size)
How it was run: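 Antagonist mode: compounds plus R1881 agonist added to MDA-kb2 AR-luc cells, incubated 16 h at 37C. Luciferase reporter luminescence quantified, with multiplexed CellTiter-Fluor readout for cell viability.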

[20] = molecular target: Androgen receptor (Homo sapiens) (UniProt P10275); test: qHTS assay to identify small molecule agonists of the androgen receptor (AR) signaling pathway (AID 743036; active means well fitted activation curve with a large enough effect in the signal ratio in the repeat runs, with a control signal flat, not every such curve was filed as active; the % refers to the signal ratio)
How it was run: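 AR-UAS-bla HEK293 cells, plated 4 h before dosing, were treated with compound for 16 h at 37C. beta-Lactamase reporter read after 2 h with LiveBLAzer B/G FRET substrate at room temperature.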

Measured: Potency

O=C(COCCOCCOCC(=O)Nc1c(I)cc(I)c(C(=O)O)c1I)Nc1c(I)cc(I)c(C(=O)O)c1I
not listed: [17] | [18] | [19] | [20]
inactive: all other assays above

Nc1ccc(S(=O)(=O)Nc2ccccn2)cc1
not listed: [7] | [8] | [9] | [20]
inactive: all other assays above

C[C@H](CCC(=O)O)[C@H]1CC[C@H]2[C@@H]3[C@H](O)C[C@@H]4C[C@H](O)CC[C@]4(C)[C@H]3C[C@H](O)[C@]12C
not listed: [17] | [18] | [19] | [20]
inactive: all other assays above

COC(OC)C(C)c1ccccc1 (stereo not given)
not listed: [14]
inactive: all other assays above

CCCOCCOCCOCCO
not listed: [20]
inactive: all other assays above

COc1cccc2sc(N)nc12
not listed: [17] | [18] | [20]
inactive: all other assays above

CC(C)(c1ccc(Oc2ccc3c(c2)C(=O)OC3=O)cc1)c1ccc(Oc2ccc3c(c2)C(=O)OC3=O)cc1
not listed: [17] | [18] | [19] | [20]
inactive: all other assays above

Cc1cccc(C(=O)O)c1[N+](=O)[O-]
not listed: [17] | [18] | [19] | [20]
inactive: all other assays above

Cc1nc([N+](=O)[O-])cn1-c1ccc([N+](=O)[O-])cc1
not listed: [17] | [18] | [19] | [20]
inactive: all other assays above

CCOC(=O)C(C)(C)C
not listed: [17] | [18] | [19] | [20]
inactive: all other assays above

CCCCCCCCCCCCCCCCI
not listed: [10] | [12] | [13] | [14]
inactive: all other assays above

CCCCC[Si](OCC)(OCC)OCC
not listed: [8] | [9] | [10] | [12] | [13] | [14] | [17]
inactive: all other assays above

Nc1ccnc(=O)[nH]1
inactive: all assays above

CCNC(=O)/C=C/c1cccc(Br)c1
inactive: [1] | [2] | [3] | [4] | [5] | [18] | [6] | [7] | [11] | [15] | [16]

Cn1c(=O)c2c(ncn2CC2OCCO2)n(C)c1=O
not listed: [10] | [12] | [13] | [14]
inactive: all other assays above

CNC(=O)NC
inactive: all assays above

CCN(CCC#N)c1ccccc1
not listed: [17] | [18] | [19] | [20]
inactive: all other assays above

CCCCCCCCCCCCOC(C)=O
not listed: [17] | [18] | [19] | [20]
inactive: all other assays above

O=CN1CCOCC1
not listed: [14] | [17]
inactive: all other assays above

C1=C\CC/C=C\CC/1
not listed: [17] | [18] | [19] | [20]
inactive: all other assays above

CCCCC(=O)N(C)C
not listed: [17] | [18] | [19] | [20]
inactive: all other assays above

O=[Si]=O
not listed: [17] | [18] | [19] | [20]
inactive: all other assays above

CC(=O)N(CC(O)CO)c1c(I)c(C(=O)NCC(O)CO)c(I)c(C(=O)NCC(O)CO)c1I (stereo not given)
not listed: [17] | [18] | [19] | [20]
inactive: all other assays above

CC(CC(=O)O)CC(C)(C)C (stereo not given)
not listed: [17] | [18] | [19] | [20]
inactive: all other assays above

O=C1OC(=O)c2ccccc21
not listed: [17] | [18] | [19] | [20]
inactive: all other assays above

CCOC(=O)CC#N
not listed: [17] | [18] | [19] | [20]
inactive: all other assays above

COCC(=O)Nc1c(I)c(C(=O)NCC(O)CO)c(I)c(C(=O)N(C)CC(O)CO)c1I (stereo not given)
inactive: all assays above

C=CCOCC(O)CCl (stereo not given)
not listed: [14]
inactive: all other assays above

O=C(O)c1ccccc1C(=O)OCc1ccccc1
not listed: [11] | [14] | [17]
inactive: all other assays above

O=c1[nH]c(=O)c2[nH]c(=O)[nH]c2[nH]1
not listed: [17] | [18] | [19] | [20]
inactive: all other assays above

CN=C(NC#N)NCCSCc1csc(N=C(N)N)n1
not listed: [17] | [18] | [19] | [20]
inactive: all other assays above

NCCc1ccn[nH]1
not listed: [7] | [8] | [9]
inactive: all other assays above

O=c1[nH]c(=O)c2ccccc2o1
not listed: [10] | [12] | [13] | [14] | [17] | [20]
inactive: all other assays above

CC1CCC(C(C)(C)S)C(=O)C1 (stereo not given)
not listed: [17] | [18] | [19] | [20]
inactive: all other assays above
